Several values for one entry are separate records, joined by “and”; a condition that tells them apart may be missing. Equal values may be shown once. Records with an inconclusive call do not appear. A structure can be active in one record and inactive in another. Activity calls are given as the source filed them. Unless noted, calls come from the whole dose curve.

Assay [1] can be described thus: Nuclear factor erythroid 2-related factor 2/antioxidant responsive element (Nrf2/ARE) small molecule agonists: qHTS cell viability counter screen in human keratinocytes (AID 1919968; active = well fitted curve in the direction sought with a large enough effect in the repeat runs; an effect the other way counts as inactive or inconclusive; note: nearly all actives have a fitted effect of over 55% in size; note: potency is the fitted concentration of half-maximal effect). The essentials: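 In human HaCaT keratinocytes stably expressing an ARE-driven luciferase, compound exposure lasted 23 h at 37 C under 5% CO2. Viable cells are quantified with a protease-based fluorogenic reagent (CellTiter-Fluor) read 1 h after addition.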

The nature of assay [2]: Nuclear factor erythroid 2-related factor 2/antioxidant responsive element (Nrf2/ARE) small molecule agonists: luciferase reporter gene qHTS assay in human keratinocytes (AID 1919969). Note: nearly all actives have a fitted effect of over 35% in size. Note: potency is the fitted concentration of half-maximal effect. Background: A reporter such as luciferase makes a cellular process visible.
The target in assay [3] is Gonadotropin-releasing hormone receptor (Homo sapiens) (UniProt P30968). Put plainly: Human gonadotropin-releasing hormone receptor (GnRHR) small molecule agonists, calcium flux assay in GnRHR-HEK293 cells (AID 1920063). Note: nearly all actives have a fitted effect of over 35% in size. The essentials:
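Intracellular calcium rise is the read-out: engineered human GnRHR HEK293 cells, dye-loaded, are exposed to DMSO-dissolved compounds and fluorescence at Ex/Em 480/540 is tracked for 3 min.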

Assay [4] has as its target KiSS-1 receptor (Homo sapiens) (UniProt Q969F8). Put plainly: Human kisspeptin (KISS1R) small molecule agonists, calcium flux assay in KISS1R-HEK293 cells (AID 1920064; active = well fitted curve in the direction sought with a large enough effect in the repeat runs; an effect the other way counts as inactive or inconclusive). The essentials:
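Concentration-response testing used 15 concentrations in triplicate on human KISS1R-expressing HEK293 cells. Calcium-dependent fluorescence (Ex/Em 480/540) was followed kinetically for 3 min after compound transfer.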
Background: Calcium assays in cells follow changes in intracellular calcium, usually with a dye or a luminescent sensor.

Assay [5] is described as follows: G protein-coupled receptor (GPCR) small molecule agonists, calcium flux assay: HEK293 wild type cell line counter screen (AID 1920065). The essentials: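 Fluorescence intensity signals activation. After overnight (18 h) culture and a 1 h calcium dye load at 37 C, compounds are added by pin tool and the plate read at 480/540 nm for 3 min in 1 s steps.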
A short description of assay [6]: p53 small molecule agonists, cell-based qHTS assay with human liver microsomes: qHTS cell viability counter screen (AID 1963579). Note: nearly all actives have a fitted effect of over 45% in size. The essentials:
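p53RE-bla cells, 4,000/well, dosed 5 hours after plating, with human liver microsomes (0.5 mg/mL final) plus NADPH (0.5 mg/mL final), 16 hours at 37 C. Viability read as CellTiter-Glo luminescence after 30 min at room temperature.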
For orientation: qHTS replaces the single test concentration by a dilution series.

Assay [7] can be described thus: p53 small molecule agonists, cell-based qHTS assay with rat liver microsomes: qHTS cell viability counter screen (AID 1963580). Note: nearly all actives have a fitted effect of over 45% in size. Note: potency is the fitted concentration of half-maximal effect. The essentials: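 Cytotoxicity counter screen: intracellular ATP measured by CellTiter-Glo luminescence in the same wells as the beta-lactamase reporter read, on HCT-116 p53RE-bla cells exposed 16 h at 37 C to compounds with rat liver microsomes and NADPH, each 0.5 mg/mL final.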

Assay [8] can be described thus: p53 small molecule agonists, cell-based qHTS assay: qHTS cell viability counter screen (AID 1963581). Note: nearly all actives have a fitted effect of over 45% in size. An outline of the steps:
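Luminescence from CellTiter-Glo, reflecting ATP content, serves as the cytotoxicity measure; it is taken after the 2 h reporter substrate step in HCT-116 p53RE-bla cells dosed for 16 h at 37 C.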

Assay [9] addresses 5-hydroxytryptamine receptor 2A (Homo sapiens) (UniProt P28223). Put plainly: 5-hydroxytryptamine receptor 2A (HTR2A) small molecule antagonists, cell-based qHTS assay (AID 1963586). Note: nearly all actives have a fitted effect of over 45% in size. An outline of the steps:
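CHO cells stably expressing human HTR2A were plated for 18 h at 37 C, then loaded with calcium dye for 1 h. Compounds were preincubated 5 min at room temperature before DOI (4 nM solution) was added. Kinetic fluorescence was read for 3 min.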

Assay [10] has the same target. Nature of the assay: 5-hydroxytryptamine receptor 2A (HTR2A) small molecule agonists, cell-based qHTS assay (AID 1963587). Note: nearly all actives have a fitted effect of over 30% in size. An outline of the steps:
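CHO cells stably expressing human HTR2A, plated 18 h, loaded with calcium dye 1 h at 37 C. Agonist mode: compounds added and intracellular calcium fluorescence recorded kinetically for 2 min at 1 sec intervals.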

The target in assay [11] is Muscarinic acetylcholine receptor M1 (Homo sapiens) (UniProt P11229). Put plainly: Cholinergic receptor muscarinic 1 (CHRM1) small molecule antagonists, cell-based qHTS assay (AID 1963588). Note: nearly all actives have a fitted effect of over 40% in size. The essentials: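 Compounds were tested at 15 concentrations in three independent runs. Dye-loaded CHRM1-CHO cells were exposed 5 min at room temperature before stimulation by acetylcholine added at 50nM. Intracellular calcium was read kinetically on FDSS for 3 min.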

The target is the same in assay [12]. Nature of the assay: Cholinergic receptor muscarinic 1 (CHRM1) small molecule agonists, cell-based qHTS assay (AID 1963589). Note: nearly all actives have a fitted effect of over 35% in size. Note: potency is the fitted concentration of half-maximal effect. An outline of the steps: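 Fluorescent calcium dye reports M1 activation in stably transfected CHO cells. Compounds, 15 concentrations, added after 1 h dye loading at 37 C; kinetic reading at 1 sec intervals.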
Assay [13] can be described thus: cAMP Responsive Elements (CRE) small molecule agonists, cell-based qHTS assay (AID 1963590). An outline of the steps: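 Compound exposure lasted 3 h at 37 C/5% CO2 in CRE-bla HEK 293T cells grown in assay medium with 10% dialyzed FBS and 25 mM HEPES. Reporter signal came from LiveBLAzer B/G FRET substrate, 2 h, room temperature.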
The nature of assay [14]: cAMP Responsive Elements (CRE) small molecule antagonists, cell-based qHTS assay (AID 1963591; active = well fitted inhibition curve with a large enough effect in the signal ratio in the repeat runs, not every such curve was filed as active; the % refers to the signal ratio). An outline of the steps:
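Stimulation used NKH477 at a final 0.25 uM for 3 h in compound-treated CRE-bla HEK293T cells, seeded 18 h beforehand. Reporter activity was measured with LiveBLAzer B/G FRET substrate after 2 h at room temperature.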

For assay [15], the target named is D(2) dopamine receptor (Homo sapiens) (UniProt P14416). Put plainly: Dopamine D2 receptor (DRD2) small molecule antagonists, cell-based qHTS assay (AID 1963595; active = well fitted inhibition curve with a large enough effect in the signal ratio in the repeat runs, with a control signal flat; the % refers to the signal ratio). An outline of the steps:
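Antagonist mode in DRD2-HEK293 cells: after compound addition with 0.1 mM Ro20-1724, cells received quinpirole (12 nM) and NKH477 (200 nM) for 30 min at room temperature; HTRF cAMP read after 1 h detection.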

Assay [16] addresses Beta-2 adrenergic receptor (Homo sapiens) (UniProt P07550). Nature of the assay: Adrenergic beta2 receptor (ADRB2) small molecule antagonists, cell-based qHTS assay (AID 1963592). Note: series mostly up to about 92 µM; nearly all actives have a fitted effect of over 50% in size. The essentials: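 Assay format: CHO-ADRB2 cells, 18-20hr seeding at 37C/5% CO2, then compound plus 1nM isoproterenol agonist mix for 0.5hr RT. Homogeneous time-resolved fluorescence cAMP detection after 1hr, expressed as 665/615 nm ratio.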

Assay [17] deals with D(2) dopamine receptor (Homo sapiens) (UniProt P14416). Put plainly: Dopamine D2 receptor (DRD2) small molecule agonists, cell-based qHTS assay (AID 1963594). Note: nearly all actives have a fitted effect of over 35% in size. An outline of the steps: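 HEK293 cells stably expressing human DRD2, pre-treated with PDE inhibitor Ro20-1724 (0.1 mM final) and compound 10 min at room temperature, then stimulated with NKH477 (200nM […]) for 30 min. cAMP read by HTRF (665/620 nm).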

In assay [18] the target is Beta-2 adrenergic receptor (Homo sapiens) (UniProt P07550). Put plainly: Adrenergic beta2 receptor (ADRB2) small molecule agonists, cell-based qHTS assay (AID 1963593).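 Note: CHO cells stably overexpressing human ADRB2.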 An outline of the steps:
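CHO cells stably over-expressing ADRB2 were plated overnight at 37C, then dosed with compounds plus a stimulation mix containing 100uM IBMX and 25uM Ro-20-1724 for 0.5hr at room temperature. cAMP was measured by HTRF competition, 1hr.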

Chain of Muscarinic acetylcholine receptor M1 (Homo sapiens) (P11229 whole entry, looked up): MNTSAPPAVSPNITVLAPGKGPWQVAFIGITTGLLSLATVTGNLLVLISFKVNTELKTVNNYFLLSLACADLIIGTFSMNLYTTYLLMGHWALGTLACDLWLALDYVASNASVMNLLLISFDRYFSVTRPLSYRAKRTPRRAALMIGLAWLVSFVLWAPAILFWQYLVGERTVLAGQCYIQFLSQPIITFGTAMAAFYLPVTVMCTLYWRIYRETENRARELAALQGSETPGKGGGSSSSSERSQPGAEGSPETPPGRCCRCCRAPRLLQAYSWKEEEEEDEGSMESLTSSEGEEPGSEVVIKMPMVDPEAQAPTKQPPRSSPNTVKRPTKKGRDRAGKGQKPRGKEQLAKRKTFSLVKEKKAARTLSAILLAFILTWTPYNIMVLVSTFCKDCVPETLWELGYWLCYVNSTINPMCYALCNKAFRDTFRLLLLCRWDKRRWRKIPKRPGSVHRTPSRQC
Chain of D(2) dopamine receptor (Homo sapiens) (P14416 whole entry, looked up): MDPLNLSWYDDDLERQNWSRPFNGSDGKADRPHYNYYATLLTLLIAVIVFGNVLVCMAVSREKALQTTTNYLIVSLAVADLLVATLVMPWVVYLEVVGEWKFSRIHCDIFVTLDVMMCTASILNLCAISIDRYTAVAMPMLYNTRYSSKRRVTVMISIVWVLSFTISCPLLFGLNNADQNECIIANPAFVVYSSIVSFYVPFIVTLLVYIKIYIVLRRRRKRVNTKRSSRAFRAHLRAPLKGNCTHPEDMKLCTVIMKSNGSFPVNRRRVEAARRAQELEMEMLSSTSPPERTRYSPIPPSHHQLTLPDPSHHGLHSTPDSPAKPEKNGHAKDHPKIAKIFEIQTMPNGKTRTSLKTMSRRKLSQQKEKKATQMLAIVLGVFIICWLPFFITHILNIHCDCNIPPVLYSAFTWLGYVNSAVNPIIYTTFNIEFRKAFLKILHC
Chain of 5-hydroxytryptamine receptor 2A (Homo sapiens) (P28223 whole entry, looked up): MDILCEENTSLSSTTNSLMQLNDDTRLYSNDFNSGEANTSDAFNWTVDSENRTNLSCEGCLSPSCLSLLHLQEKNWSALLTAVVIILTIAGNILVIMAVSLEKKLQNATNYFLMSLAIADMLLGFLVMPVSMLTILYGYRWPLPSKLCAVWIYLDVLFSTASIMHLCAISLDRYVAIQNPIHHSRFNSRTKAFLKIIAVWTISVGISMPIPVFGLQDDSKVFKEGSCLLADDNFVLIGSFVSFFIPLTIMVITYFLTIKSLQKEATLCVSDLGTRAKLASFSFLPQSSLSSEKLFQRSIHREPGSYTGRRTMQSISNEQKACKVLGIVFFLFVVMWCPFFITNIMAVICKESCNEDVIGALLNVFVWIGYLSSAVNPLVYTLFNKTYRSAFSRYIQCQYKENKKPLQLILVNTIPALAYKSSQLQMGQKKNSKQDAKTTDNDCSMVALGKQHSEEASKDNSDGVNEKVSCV
Chain of KiSS-1 receptor (Homo sapiens) (Q969F8 whole entry, looked up): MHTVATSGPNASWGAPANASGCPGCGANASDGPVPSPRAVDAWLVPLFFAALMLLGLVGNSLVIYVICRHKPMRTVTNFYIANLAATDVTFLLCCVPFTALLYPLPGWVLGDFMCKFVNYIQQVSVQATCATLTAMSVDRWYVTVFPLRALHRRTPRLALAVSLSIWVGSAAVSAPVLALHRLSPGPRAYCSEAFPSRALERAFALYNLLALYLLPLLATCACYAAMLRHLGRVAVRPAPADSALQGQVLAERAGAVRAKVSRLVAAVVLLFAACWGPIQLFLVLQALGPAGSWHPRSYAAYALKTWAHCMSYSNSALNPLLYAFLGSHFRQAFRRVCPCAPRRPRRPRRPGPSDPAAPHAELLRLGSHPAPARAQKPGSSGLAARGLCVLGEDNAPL
Chain of Beta-2 adrenergic receptor (Homo sapiens) (P07550 whole entry, looked up): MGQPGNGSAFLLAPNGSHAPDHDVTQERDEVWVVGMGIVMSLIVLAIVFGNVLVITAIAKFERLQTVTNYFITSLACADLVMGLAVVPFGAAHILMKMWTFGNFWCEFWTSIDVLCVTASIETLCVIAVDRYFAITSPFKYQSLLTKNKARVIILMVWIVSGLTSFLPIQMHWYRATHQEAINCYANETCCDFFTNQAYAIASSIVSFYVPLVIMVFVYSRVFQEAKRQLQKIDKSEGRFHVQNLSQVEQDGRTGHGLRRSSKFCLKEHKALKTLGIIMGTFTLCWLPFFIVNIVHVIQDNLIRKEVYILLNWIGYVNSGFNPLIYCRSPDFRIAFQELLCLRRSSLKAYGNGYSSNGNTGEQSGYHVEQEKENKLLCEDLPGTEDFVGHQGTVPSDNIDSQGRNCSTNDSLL
Chain of Gonadotropin-releasing hormone receptor (Homo sapiens) (P30968 whole entry, looked up): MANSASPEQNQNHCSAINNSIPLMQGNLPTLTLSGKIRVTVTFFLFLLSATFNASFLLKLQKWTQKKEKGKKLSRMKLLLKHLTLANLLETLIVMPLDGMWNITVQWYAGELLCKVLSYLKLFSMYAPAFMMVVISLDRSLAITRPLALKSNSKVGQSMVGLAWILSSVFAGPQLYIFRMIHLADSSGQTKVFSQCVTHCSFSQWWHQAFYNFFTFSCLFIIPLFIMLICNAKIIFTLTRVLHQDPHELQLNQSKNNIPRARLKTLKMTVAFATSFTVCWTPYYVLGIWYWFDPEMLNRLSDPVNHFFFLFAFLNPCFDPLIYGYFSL

In the case of `C=CCc1ccc(OC)cc1`, the Potency entry in [1], in assay [2], in assay [3], in assay [4], in assay [5] and in assay [6] was “inactive” each time. Also, the Potency entry in assay [7], in assay [8], in [9], in assay [10], in assay [11] and in assay [12] was “inactive” each time. For the same molecule, the Potency result in assay [13], in assay [14] and in assay [15] was “inactive” each time.
In the case of `[CH3][Sn]([CH3])([Cl])[Cl]`, the Potency result in [1], in assay [3], in assay [4], in [5], in assay [6] and in assay [7] was “inactive” throughout. The Potency result in [8], in assay [9], in assay [10], in [11], in [12] and in [13] was “inactive” in each case. Moreover, the Potency result in [16], in assay [17] and in assay [15] was “inactive” throughout. Moreover, the Potency in [2] is 55.4 µM (active) and inactive.
Regarding `COc1ccccc1N`, the Potency entry in assay [1], in assay [3], in [4], in [5], in [6] and in [7] was “inactive” in each case. The Potency entry in assay [8], in assay [13], in assay [14], in assay [16], in [18] and in [17] was “inactive” each time. In addition, the Potency entry in assay [15] was “inactive”. Moreover, the Potency in assay [2] was 61.1 µM (active) and inactive.
In the case of `CCOP(=O)(OCC)Oc1ccc([N+](=O)[O-])cc1`, the Potency result in [1], in assay [2], in assay [3], in [4], in assay [5] and in [6] was “inactive” throughout. Moreover, the Potency result in [7], in assay [8], in [9], in [10], in [11] and in assay [12] was “inactive” each time. The Potency result in assay [13], in assay [16], in assay [18], in assay [17] and in assay [15] was “inactive” throughout.
For the molecule `O=C1CCCN1`, the Potency entry in assay [1], in assay [2], in assay [3], in assay [4], in [5] and in assay [6] was “inactive” in each case. The Potency entry in [7], in assay [8], in assay [9], in [10], in assay [11] and in assay [13] was “inactive” in each case. For the same molecule, the Potency entry in assay [14], in assay [16], in assay [17] and in assay [15] was “inactive” in each case. In addition, the Potency in [12] was 49.5 µM (active) and inactive.
In the case of `O=C(CCl)c1ccc(Cl)cc1Cl`, the Potency result was “inactive and 11.9 µM (active)” in [1]; 60.8 µM (active) and 11.9 µM (active) in assay [2]. In addition, the Potency result in assay [3], in assay [4], in assay [5], in assay [6], in [7] and in assay [8] was “inactive” in each case. In addition, the Potency result in [10], in assay [11], in assay [12], in [13], in [14] and in assay [16] was “inactive” throughout. The Potency entry in [17] and in assay [15] was “inactive” throughout.
With `CCc1cccc(CC)c1N(COC)C(=O)CCl`, the Potency entry in assay [1], in assay [3], in [4], in assay [5], in assay [6] and in [7] was “inactive” each time. Besides, the Potency result in assay [8], in assay [9], in assay [10], in assay [11], in assay [12] and in assay [16] was “inactive” each time. For the same molecule, the Potency result in assay [17] and in assay [15] was “inactive” each time. Further, the Potency in assay [2] was 47 µM (active) and 54.5 µM (active).
`CCCC[n+]1ccccc1`: the Potency entry in assay [1], in assay [2], in assay [3], in assay [4], in [5] and in assay [6] was “inactive” in each case. Further, the Potency result in [7], in assay [8], in [11], in [13], in assay [14] and in [16] was “inactive” throughout. The Potency entry in assay [18], in assay [17] and in assay [15] was “inactive” throughout.
As for `COP(=O)(OC)OC=C(Cl)Cl`, the Potency entry in assay [1], in assay [3], in assay [4], in assay [5], in [6] and in assay [8] was “inactive” throughout. Besides, the Potency entry in assay [13], in assay [14], in assay [16], in assay [18], in assay [17] and in assay [15] was “inactive” throughout. Also, the Potency in assay [2] was 55 µM (active) and inactive; in assay [7], 412 nM (active) and inactive.

These data come from PubChem BioAssay (Tox21).
